KinaseGlo FLuc: Counterscreen for Luciferase (Kinase-Glo TM) Inhibition | Luciferin 4-monooxygenase (Photuris pensylvanica), Q27757 | Potency, µM (doses to about 38.3 µM), for inactives: at the highest dose activity change, negative = inhibition, actives largely listed as inhibitors | hit rate 0.28% among 200,000 | Kinase-Glo luciferase, ATP luminescence, 8 min; further: on the % scale 0 is the no-effect control and ±100 the full control effect; nearly all actives have a fitted effect of over 60% in size
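Inhibition of Kinase-Glo luciferase light generation was assessed at 10 uM ATP in pH 7.2 imidazole buffer, with luminescence measured after eight minutes at ambient temperature.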
Rab9 prom act: qHTS Assay for Rab9 Promoter Activators. Huh7 Rab9 promoter-luciferase reporter, luminescence, 24 h. Potency, µM (series often up to 9.22 µM), for inactives: at the highest dose activation, negative = inhibition, usual class: activators. hit rate 2.8% among 320,000. AID 485297, 2010; further: % of control where 0% means no effect; nearly all actives have a fitted effect of over 60% in size
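Rab9 promoter-driven luciferase in stably transfected Huh7 cells; 1500 cells/well rested 2 h, exposed to compound in DMSO for 24 h at 37 °C, 5% CO2. Luminescence read 10 min after adding luciferase reagent at ambient temperature.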
FLuc modulator: qHTS profiling assay for firefly luciferase inhibitor/activator using purifed enzyme and Km concentrations of substrates (counterscreen for miR-21 project); hit rate 6.9% among 360,000; Luciferin 4-monooxygenase (Photinus pyralis), P08659; Potency, µM (doses to about 57.5 µM), for the others: top-dose activity change, negative = inhibition, actives largely listed as inhibitors; purified FLuc, Km substrates, luminescence inhibition;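 further: plate controls were vehicle for no effect and reference inhibitor for full effect; nearly all actives have a fitted effect of over 55% in size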
Target sequence (P08659 whole entry, looked up): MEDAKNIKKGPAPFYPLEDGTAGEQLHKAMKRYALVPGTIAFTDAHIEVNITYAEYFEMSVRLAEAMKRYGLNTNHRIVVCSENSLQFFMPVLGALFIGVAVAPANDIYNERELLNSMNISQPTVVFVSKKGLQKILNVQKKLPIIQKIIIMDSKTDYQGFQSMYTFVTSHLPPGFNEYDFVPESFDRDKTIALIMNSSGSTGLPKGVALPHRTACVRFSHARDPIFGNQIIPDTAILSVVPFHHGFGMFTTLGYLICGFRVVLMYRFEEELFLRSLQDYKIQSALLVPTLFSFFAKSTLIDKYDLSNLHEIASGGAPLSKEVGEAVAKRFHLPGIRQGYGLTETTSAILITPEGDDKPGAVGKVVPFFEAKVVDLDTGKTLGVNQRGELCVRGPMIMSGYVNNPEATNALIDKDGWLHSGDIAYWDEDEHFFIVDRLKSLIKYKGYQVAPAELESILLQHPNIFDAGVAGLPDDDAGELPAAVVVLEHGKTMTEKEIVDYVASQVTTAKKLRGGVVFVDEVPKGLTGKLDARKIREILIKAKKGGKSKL
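Purified P. pyralis luciferase, 10 nM final, with Km-level 10 uM D-luciferin and 10 uM ATP in 50 mM Tris acetate pH 7.5, 10 mM Mg acetate, 0.01% Tween-20, 0.05% BSA; 6-point qHTS titration about 60 µM downward; luminescence read.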
NPC1 promoter act: qHTS Assay for NPC1 Promoter Activators | Potency, µM (top dose mostly 9.22 µM), for the others: top-dose activation, most hits filed as activators | hit rate 2.4% among 320,000 | Huh7 NPC1 promoter luciferase reporter, 24 h; further: % of control where 0% means no effect; nearly all actives have a fitted effect of over 60% in size
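Readout is luciferase luminescence, reflecting NPC1 promoter activation in stably transfected Huh7 cells after 24 h compound exposure at 37 °C in reduced-serum medium with 10% FBS.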
SMN2 splice up: qHTS Assay for Enhancers of SMN2 Splice Variant Expression; HEK293 SMN2-luciferase splicing reporter, luminescence, 30-36 h; AID 1458, 2008; hit rate 2.8% among 210,000; Potency, µM (top dose mostly 46.1 µM), for the others: top-dose activity change, positive = activation, hits mostly activators; further: % of control where 0% means no effect; nearly all actives have a fitted effect of over 55% in size
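HEK293 cells carry an SMN2 […]–luciferase reporter in which exon 7 inclusion puts luciferase in frame. Cells were plated 10-12 h before compound addition, then incubated 30-36 h at 37C. ONE-Glo luminescence was read; sodium butyrate at 4.5 mM final served as control.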
ELG1 genotoxic: qHTS screen for small molecules that induce genotoxicity in human embryonic kidney (HEK293T) cells expressing luciferase-tagged ELG1 | Potency, µM (titrated, usually from 46 µM), without a hit: at the highest dose activity change, positive = activation, actives largely listed as activators | hit rate 1.3% among 330,000 | HEK293T ELG1-luciferase reporter, luminescence, 16 h; further: % of control where 0% means no effect; nearly all actives have a fitted effect of over 60% in size
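Reporter readout depends on ELG1 protein level, which increases with genetic stress. After 16 hr compound exposure at 37 °C, luciferase activity was quantified using ONE-Glo.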
The depositor's hits bear a star; [ ] = remark or other dose. Only some compounds are listed: those with a hit (about 7.3% of all), similar ones and a draw of the others. The call rests on the fitted dose curve; in most records, active means well fitted curve in the direction sought with a large enough effect; inconclusive means small, poorly fitted or top-dose-only effect, or another doubt; inactive means no such curve, though single readings can be large; an effect the other way counts as inactive or inconclusive. Potency means the concentration at half of the fitted maximal effect.

How did COc1ccc2c(c1)S/C(=C\C(=O)c1ccncc1)N2C do in these assays?
KinaseGlo FLuc: -8%; Rab9 prom act: inconclusive; FLuc modulator: 6.7µM*; NPC1 promoter act: inconclusive; SMN2 splice up: 2%; ELG1 genotoxic: 21µM*

Results for COc1ccc(OC)c2sc(NC(=O)c3cccc(N4C(=O)CCC4=O)c3)nc12 ?
Rab9 prom act: 0%; FLuc modulator: 2%; NPC1 promoter act: -1%; ELG1 genotoxic: 14%

Results for CCNS(=O)(=O)c1ccc(NC(=O)Nc2ccccc2OC)cc1 ?
KinaseGlo FLuc: 2%; Rab9 prom act: -1%; FLuc modulator: 17µM*; NPC1 promoter act: 2%; ELG1 genotoxic: 8%

What do the screens show for `Cc1ccc(-c2nnc(SCc3ccccc3F)o2)cc1`?
KinaseGlo FLuc: -2%; Rab9 prom act: 0.89µM*; FLuc modulator: inconclusive; NPC1 promoter act: 0.79µM*; SMN2 splice up: 11µM*; ELG1 genotoxic: 8.2µM*

How did CC(=O)Nc1sc2c(c1C#N)CCCC2 do in these assays?
KinaseGlo FLuc: 11%; FLuc modulator: 3%; SMN2 splice up: -5%

Results for CCc1cccc(NC(=O)Cn2nc(C)c3sc4ccccc4c3c2=O)c1 ?
FLuc modulator: -1%

What do the screens show for `O=C(c1csnn1)N1CCC2(CCCN(c3ccc(-c4ccccc4)cc3)C2)CC1`?
KinaseGlo FLuc: -3%; SMN2 splice up: 18µM*

How did Cc1cc(C(=O)N/N=C/c2cccnc2)c2ccccc2n1 do in these assays?
Rab9 prom act: 0%; FLuc modulator: -3%; NPC1 promoter act: -6%; ELG1 genotoxic: -2%

What do the screens show for `O=C1/C(=C/c2ccccn2)SC(=S)N1CCc1ccccc1`?
Rab9 prom act: 3.5µM*; FLuc modulator: -3%; NPC1 promoter act: inconclusive; ELG1 genotoxic: inconclusive

What do the screens show for `O=C(O)CCC(=O)Nc1ccc(C(=O)OCC(=O)c2ccc(Cl)cc2Cl)cc1`?
KinaseGlo FLuc: -2%; Rab9 prom act: -8%; FLuc modulator: 13µM*; NPC1 promoter act: -6%; ELG1 genotoxic: 0%

What do the screens show for `COc1cc2c(C#N)c(N3CCN(C)CC3)nc(N)c2c(N)n1`?
KinaseGlo FLuc: 1%; Rab9 prom act: 8%; FLuc modulator: inconclusive; NPC1 promoter act: -4%; SMN2 splice up: 13%; ELG1 genotoxic: inconclusive

How did COc1ccc2oc3ccccc3c(=O)c2c1 do in these assays?
Rab9 prom act: 0%; FLuc modulator: 3%; NPC1 promoter act: -3%; ELG1 genotoxic: -7%

How did O=C(O)CC[C@]1(C(=O)O)CCC(=O)c2ccccc21 do in these assays?
KinaseGlo FLuc: -3%[7.66 µM]; SMN2 splice up: 2%[9.22 µM]

Results for C#CCSc1nnc(-c2ccc(O)cc2)o1 ?
KinaseGlo FLuc: -6%; Rab9 prom act: inconclusive; FLuc modulator: inconclusive; NPC1 promoter act: 27%; SMN2 splice up: inconclusive; ELG1 genotoxic: inconclusive

Results for CN(C)c1ccc(-c2nc3ccccc3c(=O)[nH]2)cc1 ?
Rab9 prom act: 0.25µM*; FLuc modulator: 0.6µM*; NPC1 promoter act: 0.35µM*; ELG1 genotoxic: 0.82µM*

How did COc1cc(-c2cc(OC)c3c(C)oc(C)c3c(=O)c2)ccc1OC(=O)c1ccccc1C do in these assays?
FLuc modulator: -10%

Results for Cc1cc(N2CCCN(C)CC2)nc2cc(Cl)ccc12 ?
KinaseGlo FLuc: -3%; Rab9 prom act: -3%; FLuc modulator: -9%; NPC1 promoter act: 0%; SMN2 splice up: 1%; ELG1 genotoxic: 1%

How did COc1ccc(CCNC(=O)c2ccc3c(c2)N(Cc2ccccc2Cl)C(=O)c2ccccc2S3)cc1OC do in these assays?
FLuc modulator: -2%

How did CCOc1ccc(C(=O)NCC(=O)Nc2cc(C)ccn2)cc1OCC do in these assays?
Rab9 prom act: 1%; FLuc modulator: inconclusive; NPC1 promoter act: 1%; ELG1 genotoxic: 8%

What do the screens show for `CC(C)(C)C1CCc2sc(-c3nnc(CCl)o3)cc2C1` (stereo unspecified)?
KinaseGlo FLuc: 0%; Rab9 prom act: -1%; FLuc modulator: 24µM*; NPC1 promoter act: -2%; SMN2 splice up: -24%; ELG1 genotoxic: 5%

Results for CC(=O)NCCc1nc2cc(NC(=O)Nc3ccccc3)ccc2n1C ?
Rab9 prom act: 4µM*; FLuc modulator: 6.7µM*; NPC1 promoter act: 2.2µM*; ELG1 genotoxic: inconclusive

How did Cc1ccc(NC(=O)Cn2c(SCc3ccc(F)cc3)nc3cccnc32)cc1F do in these assays?
FLuc modulator: -18%

What do the screens show for `CC(C)[C@@H](CO)NC(=O)c1ccc2c3n(nc2c1)-c1ccc(Cl)cc1CO3`?
Rab9 prom act: 1.1µM*; FLuc modulator: 8.5µM*; NPC1 promoter act: 1.4µM*; ELG1 genotoxic: inconclusive

How did COc1ccc(-c2nc(SCC(=O)Nc3c(F)cccc3F)n[nH]2)cc1 do in these assays?
Rab9 prom act: -3%; FLuc modulator: 12µM*; NPC1 promoter act: -1%; ELG1 genotoxic: 16%

Results for Cc1cc(Cl)ccc1NC(=O)CN1C(=O)C(=O)c2ccccc21 ?
FLuc modulator: 8%; SMN2 splice up: -9%

How did COC(=O)[C@H](Cc1ccccc1)NC(=O)O[C@@H]1C(=O)c2ccc(OC)cc2O[C@H]1c1ccc2c(c1)OCO2 do in these assays?
KinaseGlo FLuc: 2%; SMN2 splice up: -8%

What do the screens show for `CCc1nc2c(sc3nc4c(cc32)COC(C)(C)C4)c(=O)n1Cc1ccccc1`?
KinaseGlo FLuc: -1%; Rab9 prom act: -13%; FLuc modulator: -10%; NPC1 promoter act: -6%; SMN2 splice up: -34%; ELG1 genotoxic: -5%

How did COc1ccc(-c2cc3nc(C)cc(N)n3n2)cc1 do in these assays?
KinaseGlo FLuc: 7.9µM*; Rab9 prom act: 0.35µM*; FLuc modulator: 0.38µM*; NPC1 promoter act: 0.11µM*; SMN2 splice up: 1.1µM*; ELG1 genotoxic: inconclusive

Results for COc1ccccc1C(=O)Nc1ccc(OCC(=O)N2CC(C)OC(C)C2)cc1 (stereo unspecified) ?
Rab9 prom act: -5%; FLuc modulator: 5.4µM*; NPC1 promoter act: 0%; ELG1 genotoxic: 9%

How did Cc1nc2ccccc2c(=O)n1/N=C/c1ccccc1 do in these assays?
KinaseGlo FLuc: -1%; Rab9 prom act: 4%; FLuc modulator: inconclusive; NPC1 promoter act: 3%; SMN2 splice up: 4%; ELG1 genotoxic: 2%

High-throughput results deposited in PubChem by National Center for Advancing Translational Sciences (NCATS).
